# Sampled rows, rich in hits. Any-hit rate of the full collection: about 19%.
# DT40 TDP1 CPT – DT40-hTDP1 cell growth loss with CPT; chicken DT40 Tdp1-/-;hTDP1 cells + 20 nM CPT, ATP luminescence, 48 h; Potency, µM (top dose mostly 46.2 µM), for the others: top-dose activity change, negative = growth inhibition, hits mostly inhibitors; 420,000 tested, 12% active; AID 686979; further: nearly all actives have a fitted effect of over 55% in size
#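 Cell growth measured by CellTiter-Glo luminescence after a minimum 48 h, 37 C compound exposure with 20 nM CPT in Tdp1-knockout DT40 cells stably expressing hTDP1, seeded 400/well; qHTS titration format.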
# HT1080-NT tox – kills 2HG-producing HT-1080-NT fibrosarcoma cells; HT-1080-NT fibrosarcoma viability, CellTiter-Glo ATP luminescence, 48 h; Potency, µM (series often up to 46.1 µM), without a hit: at the highest dose activity, negative = less viability, usual class: cytotoxic; 360,000 tested, 1.6% active; AID 686970;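 further: NT is the 2HG producing partner of a matched IDH1 knockdown line; 0% = DMSO-treated cells and -100% = media-only wells without cells; nearly all actives have a fitted effect of over 55% in size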
#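 Viability of the 2HG-overproducing fibrosarcoma line after 48 hours of compound exposure at 37 degrees C was determined by luminescence with CellTiter-Glo, and concentration-effect curves were then fitted and categorized.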
# KB-V1 MDR tox – KB-V1 MDR subline cytotoxicity. KB-V1 MDR cells viability, CellTiter-Glo, 72 h. 400,000 tested, 3.4% active. Potency, µM (titrated, usually from 46.1 µM), hits mostly cytotoxic; further: nearly all actives have a fitted effect of over 60% in size
#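 Cytotoxicity toward P-gp-expressing KB-V1 cells was determined as loss of CellTiter-Glo luminescence after 72 h at 37 degrees C. Compounds were tested in quantitative HTS format across a concentration range, with curves fitted to normalized data.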
# KB-3-1 tox – KB-3-1 parental cell cytotoxicity | Potency, µM (doses to about 46.1 µM), most hits filed as cytotoxic | KB-3-1 viability, CellTiter-Glo ATP luminescence, 72 h | 400,000 tested, 1.4% active | AID 1347075; further: nearly all actives have a fitted effect of over 60% in size
#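 Using CellTiter-Glo luminescence, growth of non-resistant KB-3-1 adenocarcinoma cells is assessed 72 h after pin-tool compound addition at 37 °C. Normalized responses across the concentration series yield fitted curves.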
# DT40 TDP1 no CPT – qHTS for Inhibitors of human tyrosyl-DNA phosphodiesterase 1 (TDP1): qHTS in cells in absence of CPT; DT40 Tdp1-/- hTDP1 cells, no CPT, ATP luminescence, 48 h; Potency, µM (series often up to 46.2 µM), for inactives: at the top dose activity change, negative = growth inhibition, hits mostly inhibitors; 420,000 tested, 15% active; further: nearly all actives have a fitted effect of over 55% in size
#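 Seeded 400 DT40-hTDP1 cells/well (vehicle DMSO, no 20 nM CPT); pinned compounds; ≥48 hr at 37 °C; CellTiter-Glo luminescence as viability measure.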
# HT1080 IDH1KD tx – kills HT-1080 cells with IDH1 knockdown | HT-1080 IDH1 knockdown viability, ATP luminescence, 48 h | Potency, µM (titrated, usually from 46.1 µM), for inactives: at the highest dose activity, negative = toxicity, most hits filed as cytotoxic | 360,000 tested, 2% active;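 further: 0% = DMSO wells and -100% = cell-free medium wells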
#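 Assay cells: HT-1080 with IDH1 knockdown, 750 per well, RPMI/5% FBS. Exposure: 48 h at 37 °C following 2 h pre-incubation. Read: CellTiter-Glo luminescence; fitted concentration-response, curve class assigned.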
# * marks the source's active call; other numbers are inactive results; i = inactive; ? = inconclusive; . = no result shown; [ ] = another dose, or the depositor's remark. The call rests on the fitted dose curve; in most records, active means well fitted curve in the direction sought with a large enough effect; inconclusive means small, poorly fitted or top-dose-only effect, or another doubt; inactive means no such curve, though single readings can be large; an effect the other way counts as inactive or inconclusive. Unless noted, on the % scale 0 is the no-effect control and ±100 the full control effect; potency means the concentration at half of the fitted maximal effect.
SMILES,DT40 TDP1 CPT,HT1080-NT tox,KB-V1 MDR tox,KB-3-1 tox,DT40 TDP1 no CPT,HT1080 IDH1KD tx
Cc1ccc(-c2noc(-c3ccc(N4CCCCC4)c([N+](=O)[O-])c3)n2)cc1,?,.,i,i,21µM*,.
O=S(=O)(NCCCCCNS(=O)(=O)c1c(F)cccc1F)c1ccc2c(c1)OCCO2,.,.,i,i,.,.
Cc1ccc(N2C(=O)N(CC(=O)Nc3cc(F)ccc3C)C(=O)C2C)cc1 (configuration not stated),1%,9%,?,i,1%,10%
O=C(Nc1ccc2c(c1)OCO2)Nc1ccccc1F,9.2µM*,?,?,?,5.8µM*,?
COc1cccc(-n2c(=O)c3c(C)c(C)sc3n(Cc3ccccc3C#N)c2=O)c1,6%,.,i,i,-19%,.
C=CCC1(CC=C)CCCN1C(=O)C1CCC(=O)N(CCc2ccccc2)C1 (configuration not stated),9.2µM*,1%,?,i,5.8µM*,-1%
NC(=O)c1cc(S(=O)(=O)NCC2CCC(C(=O)Nc3ccc(Cl)cc3)CC2)cs1 (configuration not stated),?,.,i,i,?,.
C=CCn1c2ccccc2c(=O)c2cc(C#Cc3cc(OC)cc(OC)c3)ccc21,16µM*,11%,i,i,?,-2%
CCOc1ccc(NC(=O)CCNS(=O)(=O)c2ccc3c(c2)CCCC(=O)N3)cc1,.,.,i,i,.,.
COc1cc(/C=C/C(=O)OCC(=O)c2ccc[nH]2)ccc1O,-7%,-11%,i,i,-24%,-9%
c1ccc(Cn2nnnc2C(c2cccs2)N2CCSCC2)cc1 (configuration not stated),-9%,0%,?,i,-9%,0%
Cc1sc(-n2cccc2)c(C(C)NC(=O)Nc2cccc(C(F)(F)F)c2)c1C (configuration not stated),?,.,.,.,21µM*,.
CC(C)n1c(SCC(=O)c2ccc(F)cc2)nc2c(sc3ccccc32)c1=O,8%,.,i,i,6%,.
CC(Sc1nnc(-c2ccco2)n1N)C(=O)NCc1ccc2c(c1)OCO2 (configuration not stated),-10%,9%,i,i,4%,9%
C[C@@H](C(=O)NCc1ccccc1)[C@H]1C[C@]1(C)[C@H](NC(=O)OCc1ccccc1)c1ccccc1,?,-16%,?,?,?,-14%
O=C(O)c1cccc2cc(-c3ccccc3)oc(=O)c12,-3%,3%,i,i,13%,12%
Cc1nn(-c2ccc(F)cc2)c2nc(N)c(C#N)c(-c3ccc(O)c(O)c3)c12,16µM*,?,i,i,23µM*,?
CC1=C(c2ccc(Cl)cc2)S(=O)(=O)N=C1N1CCC(C(=O)NCCc2ccco2)CC1,0%,.,i,i,?,.
O=C1NC[C@@H](CCCCN2C[C@H](Cc3ccc(O)cc3)N(CCc3ccccc3)C(=O)C2=O)N(CCC2CCCCC2)C1=O,2%,12%,i,i,-4%,7%
CCOc1ccc(C2=Nn3c(nnc3-c3ccccc3OC)SC2)cc1,0.21µM*,0.21µM*,?,0.012µM*,0.18µM*,0.01µM*
COc1cc(/C=N/NC(=O)Cc2nnc(N)s2)cc(OC)c1OC,5%,4%,i,i,-6%,14%
O=C(NCC1CC1)c1ccc(-n2ccnc2)c2ccoc12,-14%,?,i,i,-2%,20%
